Measurements as given in PubChem BioAssay AID1159580 (chemical genetic matrix, 2015).
Among all 5,500 compounds or so, about 2,000 (36%) were called active. About 18% were inconclusive and are not listed. Rule as the data show it: active = normalized growth mostly below about 0.91 (no sharp cut-off); inconclusive = no clear call, values can overlap the other calls; inactive = mostly above about 0.92. The list shows a part of the results.

Assay: chemical genetic growth profiling, strain panel (AID 1159580);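 also: tested at 20 µM; growth read once vehicle control cultures reached saturation at 30 °C; 1 = growth at the plate median or of vehicle wells; lower values mean less growth of the strain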
Conditions: growth OD

Measured: normalized growth

CC(C)CC(NC(=O)OCC1c2ccccc2-c2ccccc21)C(=O)O (stereo unspecified)
inactive: S. cerevisiae deletion strains, locus YAL013W, strain DEP1, active compounds read low 1.01 | S. cerevisiae deletion strains, locus YBR021W, strain FUR4, active compounds read low 0.994 | S. cerevisiae deletion strains, locus YBR229C, strain ROT2, active compounds read low 0.997 | S. cerevisiae deletion strains, locus YCL029C, strain bik1, active compounds read low 1.03 | S. cerevisiae deletion strains, locus YDL035C, strain GPR1, active compounds read low 0.998 | S. cerevisiae deletion strains, locus YDL074C, strain BRE1, active compounds read low 1 | S. cerevisiae deletion strains, locus YDL101C, strain DUN1, active compounds read low 1.02 | S. cerevisiae deletion strains, locus YDL134C, strain PPH21, active compounds read low 0.986 | S. cerevisiae deletion strains, locus YDL185W, strain tfp1, active compounds read low 0.998 | S. cerevisiae deletion strains, locus YDL192W, strain arf1, active compounds read low 1.01 | S. cerevisiae deletion strains, locus YDR101C, strain arx1, active compounds read low 1.01 | S. cerevisiae deletion strains, locus YDR150W, strain NUM1, active compounds read low 0.995 | S. cerevisiae deletion strains, locus YDR162C, strain NBP2, active compounds read low 1.01 | S. cerevisiae deletion strains, locus YDR318W, strain mcm21, active compounds read low 1.02 | S. cerevisiae deletion strains, locus YDR388W, active compounds read low 1.01 | S. cerevisiae deletion strains, locus YDR502C, strain sam2, active compounds read low 1.02 | S. cerevisiae deletion strains, locus YEL061C, strain CIN8, active compounds read low 0.997 | S. cerevisiae deletion strains, locus YER110C, active compounds read low 1.02 | S. cerevisiae deletion strains, locus YER155C, strain BEM2, active compounds read low 1 | S. cerevisiae deletion strains, locus YER167W, strain BCK2, active compounds read low 0.995 | S. cerevisiae deletion strains, locus YGL078C, strain dbp3, active compounds read low 1 | S. cerevisiae deletion strains, locus YGL086W, strain mad1, active compounds read low 0.981 | S. cerevisiae deletion strains, locus YGL248W, strain PDE1, active compounds read low 1 | S. cerevisiae deletion strains, locus YGR078C, strain PAC10, active compounds read low 1.02 | S. cerevisiae deletion strains, locus YGR135W, strain pre9, active compounds read low 1.02 | S. cerevisiae deletion strains, locus YGR229C, strain SMI1, active compounds read low 0.982 | S. cerevisiae deletion strains, locus YGR252W, strain gcn5, active compounds read low 0.916 | S. cerevisiae deletion strains, locus YHR030C, strain SLT2, active compounds read low 1.01 | S. cerevisiae deletion strains, locus YHR079C, strain IRE1 (second series), active compounds read low 1.01 | S. cerevisiae deletion strains, locus YHR094C, strain hxt1, active compounds read low 0.997 | S. cerevisiae deletion strains, locus YHR129C, strain ARP1, active compounds read low 1.01 | S. cerevisiae deletion strains, locus YHR200W, strain rpn10, active compounds read low 1.01 | S. cerevisiae deletion strains, locus YIL066C, strain RNR3, active compounds read low 1.02 | S. cerevisiae deletion strains, locus YIL073C, strain SPO22, active compounds read low 1.03 | S. cerevisiae deletion strains, locus YIL125W, strain kgd1, active compounds read low 0.992 | S. cerevisiae deletion strains, locus YIR030C, strain dcg1, active compounds read low 1 | S. cerevisiae deletion strains, locus YJL095W, strain BCK1, active compounds read low 1.07 | S. cerevisiae deletion strains, locus YJL134W, strain LCB3, active compounds read low 1 | S. cerevisiae deletion strains, locus YJL168C, strain set2, active compounds read low 1.01 | S. cerevisiae deletion strains, locus YJL187C, strain SWE1 (second series), active compounds read low 1.02 | S. cerevisiae deletion strains, locus YJR043C, strain POL32, active compounds read low 1.02 | S. cerevisiae deletion strains, locus YJR075W, strain HOC1, active compounds read low 0.997 | S. cerevisiae deletion strains, locus YKL009W, strain mrt4, active compounds read low 0.969 | S. cerevisiae deletion strains, locus YKL068W, active compounds read low 0.997 | S. cerevisiae deletion strains, locus YKL085W, strain MDH1 (second series), active compounds read low 1 | S. cerevisiae deletion strains, locus YKL085W, strain MDH1, active compounds read low 1 | S. cerevisiae deletion strains, locus YKL190W, strain CNB1, active compounds read low 0.985 | S. cerevisiae deletion strains, locus YKR001C, strain vps1, active compounds read low 1.06 | S. cerevisiae deletion strains, locus YLR039C, strain RIC1, active compounds read low 1.05 | S. cerevisiae deletion strains, locus YLR058C, strain SHM2, active compounds read low 0.997 | S. cerevisiae deletion strains, locus YLR102C, strain apc9, active compounds read low 1.01 | S. cerevisiae deletion strains, locus YLR262C, strain YPT6, active compounds read low 1.11 | S. cerevisiae deletion strains, locus YLR268W, strain sec22, active compounds read low 1.06 | S. cerevisiae deletion strains, locus YLR330W, strain CHS5, active compounds read low 0.984 | S. cerevisiae deletion strains, locus YLR342W, strain FKS1 (second series), active compounds read low 0.985 | S. cerevisiae deletion strains, locus YLR371W, strain rom2, active compounds read low 1.01 | S. cerevisiae deletion strains, locus YLR418C, strain cdc73, active compounds read low 1 | S. cerevisiae deletion strains, locus YML016C, strain PPZ1, active compounds read low 0.995 | S. cerevisiae deletion strains, locus YML032C, strain rad52, active compounds read low 1.01 | S. cerevisiae deletion strains, locus YML124C, strain tub3, active compounds read low 1 | S. cerevisiae deletion strains, locus YMR078C, strain ctf18, active compounds read low 1.01 | S. cerevisiae deletion strains, locus YMR223W, strain ubp8, active compounds read low 0.982 | S. cerevisiae deletion strains, locus YMR263W, strain SAP30, active compounds read low 1.01 | S. cerevisiae deletion strains, locus YMR307W, strain GAS1, active compounds read low 0.985 | S. cerevisiae deletion strains, locus YNL067W, strain RPL9B, active compounds read low 1.03 | S. cerevisiae deletion strains, locus YNL128W, strain TEP1, active compounds read low 1.02 | S. cerevisiae deletion strains, locus YNL153C, strain GIM3, active compounds read low 1.02 | S. cerevisiae deletion strains, locus YNL233W, strain BNI4, active compounds read low 1.01 | S. cerevisiae deletion strains, locus YNL250W, strain rad50, active compounds read low 0.996 | S. cerevisiae deletion strains, locus YNL271C, strain bni1, active compounds read low 1 | S. cerevisiae deletion strains, locus YNL298W, strain CLA4, active compounds read low 0.994 | S. cerevisiae deletion strains, locus YNL307C, strain MCK1, active compounds read low 1.02 | S. cerevisiae deletion strains, locus YNL322C, strain KRE1, active compounds read low 1 | S. cerevisiae deletion strains, locus YNR052C, strain pop2, active compounds read low 1.01 | S. cerevisiae deletion strains, locus YOL006C, strain TOP1, active compounds read low 1.1 | S. cerevisiae deletion strains, locus YOL012C, strain htz1 1.27 | S. cerevisiae deletion strains, locus YOL147C, strain pex11, active compounds read low 1.01 | S. cerevisiae deletion strains, locus YOR061W, strain CKA2, active compounds read low 0.991 | S. cerevisiae deletion strains, locus YOR069W, strain VPS5, active compounds read low 1 | S. cerevisiae deletion strains, locus YOR136W, strain idh2, active compounds read low 0.99 | S. cerevisiae deletion strains, locus YOR144C, strain elg1, active compounds read low 1 | S. cerevisiae deletion strains, locus YOR184W, strain ser1, active compounds read low 1.05 | S. cerevisiae deletion strains, locus YOR316C, strain cot1, active compounds read low 1.01 | S. cerevisiae deletion strains, locus YPL055C, strain LGE1, active compounds read low 0.963 | S. cerevisiae deletion strains, locus YPL241C, strain CIN2, active compounds read low 0.993 | S. cerevisiae deletion strains, locus YPR119W, strain clb2, active compounds read low 1 | S. cerevisiae deletion strains, locus YPR141C, strain kar3, active compounds read low 0.999 | S. cerevisiae deletion strains, locus YPR163C, strain tif3, active compounds read low 1.02 | S. cerevisiae deletion strains, locus YPR167C, strain met16, active compounds read low 1.01 | S. cerevisiae deletion strains, strain wtn01, active compounds read low 1.04 | S. cerevisiae strains, strain wild type, active compounds read low 1
